Assay results from PubChem BioAssay (Tox21).
Inconclusive results are not listed. Activity calls are given as the source filed them. Unless noted, the call rests on the fitted dose curve.

How the values were obtained:
[1] = qHTS assay to identify small molecule agonists of the estrogen related receptor (ERR) signaling pathway from Tox21 library (AID 1224849); details: ERR reporter cell line, ONE-Glo luciferase, 18 h; at 92.4 µM (top of the series) unless noted; further: nearly all actives have a fitted effect of over 15% in size
Method in brief: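 Six hours post-seeding at 37 C/5% CO2, ERR cells receive DMSO-solubilised compounds; after 18 h at 37 C, ONE-Glo reagent is applied and luminescence recorded.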

[2] = Caspase-3/7 induction in HepG2 cells by small molecules, qHTS assay (AID 1346978; active means well fitted curve in the direction sought with a large enough effect in the repeat runs; an effect the other way counts as inactive or inconclusive; further: nearly all actives have a fitted effect of over 15% in size)
Method in brief: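 Caspase-3/7 induction was measured by Caspase-Glo 3/7 luminescence (30 min, room temperature) after a 17 hr compound exposure of wild-type HepG2 cells seeded at 2,000 per well and pre-incubated 5 hr.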

[3] = molecular target: Acetylcholinesterase (Homo sapiens) (UniProt P22303); experiment: Acetylcholinesterase (AChE) small molecule antagonists: colormetric cell-based qHTS assay (AID 1347395); further: nearly all actives have a fitted effect of over 30% in size
Acetylcholinesterase (Homo sapiens), sequence (P22303 whole entry, looked up): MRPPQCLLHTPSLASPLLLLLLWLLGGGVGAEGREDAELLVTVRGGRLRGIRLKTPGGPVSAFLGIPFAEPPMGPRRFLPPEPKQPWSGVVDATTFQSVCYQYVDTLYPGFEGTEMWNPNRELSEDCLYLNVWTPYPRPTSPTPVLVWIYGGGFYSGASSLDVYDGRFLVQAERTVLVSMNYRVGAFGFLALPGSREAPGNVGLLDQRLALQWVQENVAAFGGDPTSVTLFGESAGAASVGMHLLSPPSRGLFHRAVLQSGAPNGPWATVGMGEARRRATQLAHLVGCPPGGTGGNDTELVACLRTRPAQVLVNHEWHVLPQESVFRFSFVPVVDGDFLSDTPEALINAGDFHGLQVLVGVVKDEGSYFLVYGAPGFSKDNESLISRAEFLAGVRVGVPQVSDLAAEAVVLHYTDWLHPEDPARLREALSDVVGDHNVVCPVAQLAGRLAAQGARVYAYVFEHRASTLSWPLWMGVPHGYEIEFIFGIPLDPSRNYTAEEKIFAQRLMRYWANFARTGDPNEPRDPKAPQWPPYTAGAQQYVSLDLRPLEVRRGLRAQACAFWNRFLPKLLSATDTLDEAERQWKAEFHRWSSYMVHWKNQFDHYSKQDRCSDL
Method in brief: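 Colorimetric readout: DTNB quantifies thiocholine from acetylthiocholine hydrolysed by endogenous AChE of SH-SY5Y cells (2,000/well, plated overnight). Compound pretreatment 30 min, substrate incubation 90 min, both 37 C.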

[4] = molecular target: Acetylcholinesterase (Homo sapiens) (UniProt P22303); experiment: Acetylcholinesterase (AChE) small molecule antagonists: enzyme-based qHTS assay (AID 1347397); details: Potency: AChE enzyme activity inhibition; outcome: AChE enzyme activity inhibition; further: nearly all actives have a fitted effect of over 55% in size
Method in brief: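 Absorbance-based detection of thiocholine with DTNB served as the read-out. Recombinant human AChE was exposed to compound for 30 min at RT before a 10 min RT incubation with acetylthiocholine.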

[5] = molecular target: Acetylcholinesterase (Homo sapiens) (UniProt P22303); experiment: Acetylcholinesterase (AChE) small molecule antagonists: fluorescence cell-based qHTS assay (AID 1347398); details: Potency: AChE activity; outcome: AChE activity; further: nearly all actives have a fitted effect of over 50% in size
Method in brief: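 Fluorimetric cell-based assay: intact SH-SY5Y cells, 30 min compound preincubation at 37 C, acetylthiocholine substrate with thiol probe Thiolite Green, 40 min RT development, fluorescence 490/520 nm.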

[6] = molecular target: Acetylcholinesterase (Homo sapiens) (UniProt P22303); experiment: Acetylcholinesterase (AChE) small molecule antagonists: enzyme-based qHTS assay with human liver microsomes (AID 1347399); details: Potency: qHTS inhibition; outcome: qHTS inhibition; further: nearly all actives have a fitted effect of over 60% in size
Method in brief: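 Recombinant human AChE (50 mU/mL in the enzyme mix) and human liver microsomes (0.25 mg/mL final) were preincubated with compound and NADPH (0.25 mg/mL final) for 30 min at 37 C. Acetylthiocholine/DTNB was then added; thiocholine was read colorimetrically after 10 min at room temperature.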

[7] = molecular target: Glucocorticoid receptor (Homo sapiens) (UniProt P04150); experiment: qHTS assay to identify small molecule antagonists of the glucocorticoid receptor (GR) signaling pathway (AID 720692; active means well fitted inhibition curve with a large enough effect in the signal ratio in the repeat runs, not every such curve was filed as active; the % refers to the signal ratio)
Glucocorticoid receptor (Homo sapiens), sequence (P04150 whole entry, looked up): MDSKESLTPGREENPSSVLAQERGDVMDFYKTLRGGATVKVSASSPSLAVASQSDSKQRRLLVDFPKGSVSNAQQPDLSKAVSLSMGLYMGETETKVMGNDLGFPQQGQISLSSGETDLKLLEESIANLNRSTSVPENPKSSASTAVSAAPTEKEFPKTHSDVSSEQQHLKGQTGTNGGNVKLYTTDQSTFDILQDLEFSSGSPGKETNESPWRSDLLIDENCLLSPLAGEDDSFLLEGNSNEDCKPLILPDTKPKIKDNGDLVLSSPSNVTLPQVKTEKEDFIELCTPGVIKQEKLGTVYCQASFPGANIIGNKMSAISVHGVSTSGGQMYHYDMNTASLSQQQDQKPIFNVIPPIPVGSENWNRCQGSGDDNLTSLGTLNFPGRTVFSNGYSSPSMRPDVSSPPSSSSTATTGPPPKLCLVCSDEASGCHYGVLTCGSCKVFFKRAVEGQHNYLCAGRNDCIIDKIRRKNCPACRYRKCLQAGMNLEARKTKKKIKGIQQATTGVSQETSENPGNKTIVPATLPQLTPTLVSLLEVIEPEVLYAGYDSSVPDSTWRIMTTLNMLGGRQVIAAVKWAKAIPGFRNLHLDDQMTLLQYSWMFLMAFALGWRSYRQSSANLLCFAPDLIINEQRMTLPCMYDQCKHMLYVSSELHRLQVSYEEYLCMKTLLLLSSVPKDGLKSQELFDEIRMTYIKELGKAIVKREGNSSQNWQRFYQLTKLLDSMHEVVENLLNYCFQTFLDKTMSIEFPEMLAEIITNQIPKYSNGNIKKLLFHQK
Method in brief: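 Dexamethasone (5 nM final) stimulated a stably integrated GRE-beta-lactamase reporter in HeLa cells during 18 h co-incubation with compounds; signal was quantified as fluorescence intensity of B/G FRET substrate after 2 h.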

[8] = molecular target: Aryl hydrocarbon receptor (Homo sapiens) (UniProt P35869); experiment: qHTS assay to identify small molecule that activate the aryl hydrocarbon receptor (AhR) signaling pathway (AID 743085; active means well fitted curve in the direction sought with a large enough effect in the repeat runs; an effect the other way counts as inactive or inconclusive;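 further: HG2L7.5c1 human HepG2 liver cells with stably integrated DRE-driven firefly reporter; nearly all actives have a fitted effect of over 15% in size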)
Aryl hydrocarbon receptor (Homo sapiens), sequence (P35869 whole entry, looked up): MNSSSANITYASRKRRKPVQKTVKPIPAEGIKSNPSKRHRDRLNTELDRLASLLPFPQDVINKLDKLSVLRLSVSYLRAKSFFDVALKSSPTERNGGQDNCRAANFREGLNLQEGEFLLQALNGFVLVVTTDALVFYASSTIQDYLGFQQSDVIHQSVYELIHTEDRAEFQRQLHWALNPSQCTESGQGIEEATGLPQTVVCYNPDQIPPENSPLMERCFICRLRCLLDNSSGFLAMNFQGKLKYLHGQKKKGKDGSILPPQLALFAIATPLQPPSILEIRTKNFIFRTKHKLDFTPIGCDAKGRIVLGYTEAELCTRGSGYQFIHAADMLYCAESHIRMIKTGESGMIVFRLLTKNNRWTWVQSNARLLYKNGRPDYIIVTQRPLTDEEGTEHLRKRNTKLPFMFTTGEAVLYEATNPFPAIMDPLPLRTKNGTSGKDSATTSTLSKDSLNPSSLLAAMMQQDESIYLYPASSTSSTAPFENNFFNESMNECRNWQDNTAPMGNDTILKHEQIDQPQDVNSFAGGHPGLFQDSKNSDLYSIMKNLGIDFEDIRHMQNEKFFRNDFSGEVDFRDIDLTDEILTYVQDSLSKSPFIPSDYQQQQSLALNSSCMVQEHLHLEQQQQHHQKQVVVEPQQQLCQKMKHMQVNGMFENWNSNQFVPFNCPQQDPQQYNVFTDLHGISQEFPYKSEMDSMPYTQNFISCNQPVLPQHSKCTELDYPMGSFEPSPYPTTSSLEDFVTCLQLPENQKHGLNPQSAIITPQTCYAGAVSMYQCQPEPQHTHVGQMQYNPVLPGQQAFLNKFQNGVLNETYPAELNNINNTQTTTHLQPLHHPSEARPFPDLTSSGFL
Method in brief: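 Luminescence (ONE-Glo) from a dioxin-responsive-element luciferase reporter in HG2L7.5c1 HepG2 cells after 24 hr compound exposure at 37C; viability measured by CellTiter-Fluor fluorescence beforehand.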

[9] = qHTS assay to identify small molecule agonists of H2AX (AID 1224845; active means well fitted activation curve with a large enough effect in the signal ratio in the repeat runs, not every such curve was filed as active; the % refers to the signal ratio)
Method in brief: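 Phospho-H2AX Ser139 measured by HTRF (ex 320 nm; em 665 and 620 nm) after 24 hr antibody incubation. Compounds, 15 concentrations, 0.76% DMSO, were applied to CHO-K1 cells for 3hr at 37C before lysis.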

Aromatase (Homo sapiens) = Aromatase (Homo sapiens) (UniProt P11511); experiment: qHTS assay to identify aromatase inhibitors (AID 743083; active means well fitted curve in the direction sought with a large enough effect in the repeat runs; an effect the other way counts as inactive or inconclusive; further: nearly all actives have a fitted effect of over 55% in size)
Aromatase (Homo sapiens), sequence (P11511 whole entry, looked up): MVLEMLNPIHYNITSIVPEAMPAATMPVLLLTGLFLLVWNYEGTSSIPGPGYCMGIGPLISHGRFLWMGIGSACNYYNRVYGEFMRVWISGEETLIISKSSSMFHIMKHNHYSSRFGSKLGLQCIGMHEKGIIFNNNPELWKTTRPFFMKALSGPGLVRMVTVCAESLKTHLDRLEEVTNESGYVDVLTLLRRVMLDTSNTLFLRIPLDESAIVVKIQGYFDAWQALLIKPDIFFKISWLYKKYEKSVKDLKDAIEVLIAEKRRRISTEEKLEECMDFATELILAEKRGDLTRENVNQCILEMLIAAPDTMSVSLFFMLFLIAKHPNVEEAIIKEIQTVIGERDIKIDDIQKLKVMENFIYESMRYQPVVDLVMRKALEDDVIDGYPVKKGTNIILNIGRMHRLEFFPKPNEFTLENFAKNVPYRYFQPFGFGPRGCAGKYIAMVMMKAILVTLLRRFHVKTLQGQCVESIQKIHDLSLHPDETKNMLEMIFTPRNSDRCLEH
On the % scale 0 is the no-effect control and ±100 the full control effect.

Brc1ccccc1-c1ccccc1
inactive: activity change, positive = activation [1] -1.58% | Potency [2] | Potency [3] | Potency [4] | Potency [5] | Potency [6]

CNc1ccccc1
inactive: Potency [7] | Potency [8] | Potency [9] | activity change, positive = activation [1] -1.42% | Potency [3] | Potency [4] | Potency [5] | Potency [6]

c1ccc2c(c1)ccc1ncccc12
inactive: Potency (Aromatase (Homo sapiens)) | Potency [8] | activity change, positive = activation [1] -4.48% | Potency [2] | Potency [3] | Potency [4] | Potency [5] | Potency [6]
